The record followed here is the supplement of paper PMC6555819.

Holding throughout (experiment): PBM binding z-score (relative to random genomic background probes); higher = stronger binding; sequences stand for … in GC…GCGATTGACAGCGTAGAATGAAGG
Experiment [1] deals with RARb homodimer (NR concentration 270 nM). Summed up:
(§1)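 Random background probes are the reference for binding z-scores. These scores derive from regression-normalized fluorescence on custom Agilent 4×180K protein-binding microarrays incubated 1 h with ligand-free nuclear receptor dimers. Binding was detected with antibodies against each partner (one per run).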

The test system of experiment [2] is RARg:RXRa (NR concentration 270 nM, RXRa partner concentration 90 nM). Summed up: as §1
Experiment [3] relates to RARg homodimer (NR concentration 270 nM). Summed up: as §1
Experiment [4] concerns RXRa DBDmut IVT, anti-RXR (DBD mutation: RXRa K156A/R161A, NR concentration 90 nM). Summed up: as §1
Experiment [5] deals with RXRa homodimer (NR concentration 180 nM). The essentials:
as §1

In experiment [6] the test system is THRa:RXRa (NR concentration 90 nM, RXRa partner concentration 90 nM). The essentials: as §1
For experiment [7], the system named is THRa homodimer (NR concentration 90 nM). The essentials:
as §1

Experiment [8] deals with VDR homodimer (NR concentration 270 nM). The essentials:
as §1

GCTAGCAGGCCATATGGGTCACTCAATGACGGGC: the PBM binding z-score is 1.78 in experiment [1]; 1.54 in experiment [2]; 1.39 in experiment [3]; -0.402 in experiment [4]; 1.43 in experiment [5]; 1 in experiment [6]. For the same sequence, the PBM binding z-score in experiment [7] is -0.658; in experiment [8] it was -0.276.
As for AGTCAAGGTTCACTAGGTAACGTAAGATTCAGCT, the PBM binding z-score in experiment [1] is 1.85; in experiment [2], 2.74; in experiment [3], 2.72; in experiment [4], 3.92; in experiment [5], 2.57; in experiment [6], 1.8. Also, the PBM binding z-score in experiment [7] was determined as 0.553; in experiment [8], 3.78.
Take CCAGACAGGTTAAAGGTAACTCAGTCTGGTACGC: the PBM binding z-score in experiment [1] is 1.09; in experiment [2], 2.24; in experiment [3], 1.28; in experiment [4] it was 0.388; in experiment [5] it was 3.23; in experiment [6], 1.37. For the same sequence, the PBM binding z-score in experiment [7] was -0.0486; in experiment [8], 0.276.
As for TATACAGGGACAAAGGCCAGAGTACGAATGTCGA, the PBM binding z-score in experiment [1] was 1.4; in experiment [2], 1.29; in experiment [3] it was 1.58; in experiment [4], -0.217; in experiment [5], 0.385; in experiment [6], 0.949. Besides, the PBM binding z-score in experiment [7] was -0.0231; in experiment [8], 0.738.
As for ACTATTAGTTGACACGAGGGCAACCGATAGGTTG, the PBM binding z-score in experiment [1] turned out to be 1.76; in experiment [2] it was 1.56; in experiment [3], 1.34; in experiment [4] it was 0.816; in experiment [5], 1.22; in experiment [6], 3.07. Also, the PBM binding z-score stood at 0.699 in experiment [7] and 1.07 in experiment [8].
On to GCGACTGGGTCATCAGCAGGTTACCATAACTTAA, for which the PBM binding z-score is 2.55 in experiment [1]; 4.89 in experiment [2]; 3.53 in experiment [3]; 0.877 in experiment [4]; 3.03 in experiment [5]; 2.88 in experiment [6]. For the same sequence, the PBM binding z-score in experiment [7] turned out to be 0.268; in experiment [8] it was 0.085.
For TCTGCTAGGTCACTTGGTCAGCTAACGAGCTGCC, the PBM binding z-score in experiment [1] stood at 3.07; in experiment [2], 4.03; in experiment [3], 4.52; in experiment [4], 1.54; in experiment [5], 2.41; in experiment [6] it was 2.58. Besides, the figures for the PBM binding z-score in experiment [7] and in experiment [8] were 0.574 and 0.129, respectively.
